About 83,000 compounds went through this panel and 20% of them were active in at least one assay; those are over-represented in the sample as a whole.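 Note: values are percent growth. 100 is the growth of untreated cells, values between 100 and 0 indicate rising inhibition; between -100 and 0 indicates cell death.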 Calls of active or inactive are those of the source. How the source made its calls: active means growth percent below 10; inactive means the rest.
tested on: U251 CNS; experiment: NCI-60 one-dose screen, 48 h (100 = growth as untreated, 0 = no growth, -100 = all killed); details: 10 µM unless noted

For `CC(c1ccc(-n2cccn2)cc1)c1cnc(N2CCc3ccc(C(N)=O)cc3C2)s1` (stereo not drawn), which growth is on record?
The growth was 78.3% (inactive).

`COc1cc2c(cc1OC)-c1ccc3cc4c(cc3c1N(CCCN1CCCCC1)C2)OCO4` was tested. Which growth did it give?
Its growth is 42.1% (inactive).

For `C[C@@H](C[C@H](CCOCc1cccnc1)c1ccccc1)c1cc2ccccc2o1`, which growth is on record?
Its growth is 93.6% (inactive).

For `N#Cc1c(N)n2c(nc1=Nc1ccc([N+](=O)[O-])cc1)sc1cc(Cl)ccc12`, which growth is on record?
Its growth is 85.8% (inactive).

With `C=C1C(=O)O[C@H]2[C@H]1CC/C(C(=O)NCCCCCCCCNC(=O)/C1=C/CC[C@@]3(C)O[C@H]3[C@H]3OC(=O)C(=C)[C@@H]3CC1)=C\CC[C@@]1(C)O[C@@H]21` as the compound, how does the growth read?
Its growth is 95.6% (inactive).

How did the growth turn out when `O=C(NCCOCCOCCOCCNC(=O)c1cc2c(o1)C(=O)c1ccccc1C2=O)NC12CC3CC(CC(C3)C1)C2` was run?
The growth was -22% (active).

`CCOc1ccc2nc(-c3cccc(OCC(=O)NC(C)C)c3)nc(Nc3ccc(-c4cn[nH]c4)cc3)c2c1` was tested. Which growth did it give?
The growth was -33.8% (active).

For `CSc1ncc(C)c(Nc2ccc(Cl)cc2)n1`, which growth is on record?
Its growth is 93% (inactive).

`O=C1CCC(N2C(=O)c3cccc(NCCCC4CCN(CCNC(=O)c5cc6c(o5)C(=O)c5ccccc5C6=O)CC4)c3C2=O)C(=O)N1` (stereo not drawn) was tested. Which growth did it give?
Its growth is -83.6% (active).

With `CCOC(=O)C1C(=O)C=C(c2cnccn2)CC1c1ccc(OC)c(OC)c1` (stereo not drawn) as the compound, how does the growth read?
The growth was 99.5% (inactive).

For `OC(CBr)c1ccnc2ccccc12` (stereo not drawn), which growth is on record?
The growth was 95.8% (inactive).

With `O=C1N(c2ccccc2)C(=S)N[C@]12[C@H](c1ccccc1)C1CCCN1[C@]21C(=O)NC2C=CC(Cl)=C[C@H]21` (stereo partly drawn) as the compound, how does the growth read?
Its growth is 85% (inactive).

With `CC(C)n1nc(C#Cc2cccc(O)c2)c2c(N)ncnc21` as the compound, how does the growth read?
Its growth is -37.1% (active).

`COc1cc2c(=O)n(CCCn3ccnc3)c3c4cc5c(cc4ccc3c2cc1OC)OCO5` was tested. Which growth did it give?
Its growth is -2.14% (active).

For `O=C(/C=C/C12c3ccccc3C(c3ccccc31)C1C(=O)N(c3ccccc3)C(=O)C12)c1ccccc1` (stereo not drawn), which growth is on record?
The growth was 7.97% (active).

`O=C(CC12CC3CC(CC(C3)C1)C2)NCCOCCOCCOCCNC(=O)c1cc2c(o1)C(=O)c1ccccc1C2=O` was tested. Which growth did it give?
Its growth is -19.6% (active).

`O=C1Nc2ccccc2/C1=N/N=C/c1ccc(OC2OC(CO)C(O)C(O)C2O)cc1` (stereo not drawn) was tested. Which growth did it give?
The growth was 106% (inactive).

For `CC(=[N-])N1CCC[C@@H](Nc2c3ccccc3nc3ccccc23)C1.[Cl][Pt].[NH-]CCC[NH-]`, which growth is on record?
Its growth is 44.3% (inactive).

How did the growth turn out when `O=C1Nc2ccccc2/C1=N/N=C/c1c[nH]c2ccccc12` was run?
Its growth is 73.6% (inactive).

How did the growth turn out when `CNC1(C#N)CCN(Cc2ccccc2)CC1` was run?
Its growth is 108% (inactive).

With `COc1cc2c(cc1OC)-c1ccc3cc4c(cc3c1N(CCCn1ccnc1)C2)OCO4` as the compound, how does the growth read?
Its growth is -6.84% (active).

How did the growth turn out when `NC(=O)c1c(NC(=O)c2ccccn2)sc2c1CCC(=O)C2` was run?
Its growth is 13.6% (inactive).

How did the growth turn out when `NC(N)=N/N=C/c1ccc(Br)cc1` was run?
Its growth is 25.4% (inactive).

With `CCNCCNc1cc(C2CCCC2)c(C#N)c2nc3ccccc3n12` as the compound, how does the growth read?
Its growth is -19.1% (active).

`CS(=O)(=O)c1ccc(-c2[nH]c3ccc(F)cc3c2/C=N/O)cc1` was tested. Which growth did it give?
The growth was 91.2% (inactive).

With `N=C(N)c1ccc(-c2ccc(-c3ccc(Cl)cc3Cl)o2)cc1` as the compound, how does the growth read?
The growth was -59.4% (active).

Which growth does the source give for `CC(=O)C(C(C)=O)c1nc2sc3cc(Cl)ccc3n2c(=N)c1C#N` here?
Its growth is 82.3% (inactive).

With `Cc1ccc(/C=C(\C#N)n2nnc3cc(Cl)c(Cl)cc32)cc1` as the compound, how does the growth read?
Its growth is 7.49% (active).

With `O=S(=O)(NCCNc1cc(-c2c(-c3cccc(O)c3)nc3sccn23)ccn1)c1ccc(Br)cc1` as the compound, how does the growth read?
Its growth is 64.6% (inactive).

With `COc1ccc(/C(C)=N/NS(=O)(=O)c2ccc(C)cc2)cc1OC` as the compound, how does the growth read?
The growth was 99.6% (inactive).

Which growth does the source give for `C=C(Cl)COC(=O)C(C)(C)O` here?
The growth was 100% (inactive).

Which growth does the source give for `CCc1c(C(=O)N[C@@H]2c3cc(Cl)ccc3CC[C@@H]2O)[nH]c(C)c1C(C)=O` here?
Its growth is 48.4% (inactive).

With `COc1cc2nc(Nc3ccc(F)cc3)nc(N)c2cc1OC` as the compound, how does the growth read?
The growth was 94% (inactive).

For `c1ccc2c(c1)nc(-n1ccnc1)c1nc3ccccc3n12`, which growth is on record?
Its growth is 61.5% (inactive).

For `COC(=O)/C(=C\c1ccc(OC)cc1)C(=O)N1c2ccccc2Sc2ccccc21`, which growth is on record?
Its growth is 50.3% (inactive).

Which growth does the source give for `CN1CCN(c2ccc(Nc3ncc(Cl)c(NC[C@@H]4CCCO4)n3)cc2)CC1` here?
Its growth is 32.5% (inactive).

With `O=C(NC1CCOCC1)c1ccc2c(c1)CN(c1ncc(Cc3cccc(-n4cccn4)c3)s1)CC2` as the compound, how does the growth read?
Its growth is 72.6% (inactive).

Which growth does the source give for `[2H]c1nc(Nc2ncc(F)c(-c3cc(F)c4nc(C)n(C(C)C)c4c3)n2)c([2H])c([2H])c1CN1CCN(C([2H])([2H])C([2H])([2H])[2H])CC1` here?
Its growth is 42.2% (inactive).

Which growth does the source give for `COc1ccc(C2CC(c3cnccn3)=NN2)cc1OC` (stereo not drawn) here?
Its growth is 96.7% (inactive).

tested on: PC-3 prostate; experiment: as above; details: 10 µM unless noted

`CC(c1ccc(-n2cccn2)cc1)c1cnc(N2CCc3ccc(C(N)=O)cc3C2)s1` (stereo not drawn) was tested. Which growth did it give?
The growth was 59.1% (inactive).

For `COc1cc2c(cc1OC)-c1ccc3cc4c(cc3c1N(CCCN1CCCCC1)C2)OCO4`, which growth is on record?
The growth was 29.3% (inactive).

`C[C@@H](C[C@H](CCOCc1cccnc1)c1ccccc1)c1cc2ccccc2o1` was tested. Which growth did it give?
The growth was 75.6% (inactive).

How did the growth turn out when `N#Cc1c(N)n2c(nc1=Nc1ccc([N+](=O)[O-])cc1)sc1cc(Cl)ccc12` was run?
The growth was 81.8% (inactive).

Which growth does the source give for `C=C1C(=O)O[C@H]2[C@H]1CC/C(C(=O)NCCCCCCCCNC(=O)/C1=C/CC[C@@]3(C)O[C@H]3[C@H]3OC(=O)C(=C)[C@@H]3CC1)=C\CC[C@@]1(C)O[C@@H]21` here?
The growth was 74.5% (inactive).

With `O=C(NCCOCCOCCOCCNC(=O)c1cc2c(o1)C(=O)c1ccccc1C2=O)NC12CC3CC(CC(C3)C1)C2` as the compound, how does the growth read?
The growth was 12.1% (inactive).

With `CCOc1ccc2nc(-c3cccc(OCC(=O)NC(C)C)c3)nc(Nc3ccc(-c4cn[nH]c4)cc3)c2c1` as the compound, how does the growth read?
Its growth is 0.124% (active).

How did the growth turn out when `CSc1ncc(C)c(Nc2ccc(Cl)cc2)n1` was run?
Its growth is 87.6% (inactive).

How did the growth turn out when `O=C1CCC(N2C(=O)c3cccc(NCCCC4CCN(CCNC(=O)c5cc6c(o5)C(=O)c5ccccc5C6=O)CC4)c3C2=O)C(=O)N1` (stereo not drawn) was run?
Its growth is 2.13% (active).

With `CCOC(=O)C1C(=O)C=C(c2cnccn2)CC1c1ccc(OC)c(OC)c1` (stereo not drawn) as the compound, how does the growth read?
The growth was 70.4% (inactive).

`OC(CBr)c1ccnc2ccccc12` (stereo not drawn) was tested. Which growth did it give?
Its growth is 88.8% (inactive).

How did the growth turn out when `O=C1N(c2ccccc2)C(=S)N[C@]12[C@H](c1ccccc1)C1CCCN1[C@]21C(=O)NC2C=CC(Cl)=C[C@H]21` (stereo partly drawn) was run?
The growth was 47.8% (inactive).

`CC(C)n1nc(C#Cc2cccc(O)c2)c2c(N)ncnc21` was tested. Which growth did it give?
The growth was -11.8% (active).

How did the growth turn out when `COc1cc2c(=O)n(CCCn3ccnc3)c3c4cc5c(cc4ccc3c2cc1OC)OCO5` was run?
The growth was 11.6% (inactive).

Which growth does the source give for `O=C(/C=C/C12c3ccccc3C(c3ccccc31)C1C(=O)N(c3ccccc3)C(=O)C12)c1ccccc1` (stereo not drawn) here?
Its growth is 21.2% (inactive).

For `O=C(CC12CC3CC(CC(C3)C1)C2)NCCOCCOCCOCCNC(=O)c1cc2c(o1)C(=O)c1ccccc1C2=O`, which growth is on record?
Its growth is 13.1% (inactive).

How did the growth turn out when `O=C1Nc2ccccc2/C1=N/N=C/c1ccc(OC2OC(CO)C(O)C(O)C2O)cc1` (stereo not drawn) was run?
The growth was 105% (inactive).

`CC(=[N-])N1CCC[C@@H](Nc2c3ccccc3nc3ccccc23)C1.[Cl][Pt].[NH-]CCC[NH-]` was tested. Which growth did it give?
The growth was 70.6% (inactive).

For `O=C1Nc2ccccc2/C1=N/N=C/c1c[nH]c2ccccc12`, which growth is on record?
The growth was 81.5% (inactive).

For `CNC1(C#N)CCN(Cc2ccccc2)CC1`, which growth is on record?
Its growth is 97.6% (inactive).

How did the growth turn out when `COc1cc2c(cc1OC)-c1ccc3cc4c(cc3c1N(CCCn1ccnc1)C2)OCO4` was run?
The growth was 37.6% (inactive).

Which growth does the source give for `NC(=O)c1c(NC(=O)c2ccccn2)sc2c1CCC(=O)C2` here?
Its growth is 10.7% (inactive).

`NC(N)=N/N=C/c1ccc(Br)cc1` was tested. Which growth did it give?
Its growth is 27.8% (inactive).

With `CCNCCNc1cc(C2CCCC2)c(C#N)c2nc3ccccc3n12` as the compound, how does the growth read?
The growth was 39.6% (inactive).

How did the growth turn out when `CS(=O)(=O)c1ccc(-c2[nH]c3ccc(F)cc3c2/C=N/O)cc1` was run?
Its growth is 79.4% (inactive).

For `N=C(N)c1ccc(-c2ccc(-c3ccc(Cl)cc3Cl)o2)cc1`, which growth is on record?
The growth was 52.6% (inactive).

For `CC(=O)C(C(C)=O)c1nc2sc3cc(Cl)ccc3n2c(=N)c1C#N`, which growth is on record?
Its growth is 65.2% (inactive).

`Cc1ccc(/C=C(\C#N)n2nnc3cc(Cl)c(Cl)cc32)cc1` was tested. Which growth did it give?
Its growth is 12.8% (inactive).

For `O=S(=O)(NCCNc1cc(-c2c(-c3cccc(O)c3)nc3sccn23)ccn1)c1ccc(Br)cc1`, which growth is on record?
The growth was 49.8% (inactive).

How did the growth turn out when `COc1ccc(/C(C)=N/NS(=O)(=O)c2ccc(C)cc2)cc1OC` was run?
Its growth is 91.6% (inactive).

With `C=C(Cl)COC(=O)C(C)(C)O` as the compound, how does the growth read?
The growth was 92.8% (inactive).

Which growth does the source give for `CCc1c(C(=O)N[C@@H]2c3cc(Cl)ccc3CC[C@@H]2O)[nH]c(C)c1C(C)=O` here?
Its growth is 49.8% (inactive).

`COc1cc2nc(Nc3ccc(F)cc3)nc(N)c2cc1OC` was tested. Which growth did it give?
The growth was 84.1% (inactive).

`c1ccc2c(c1)nc(-n1ccnc1)c1nc3ccccc3n12` was tested. Which growth did it give?
Its growth is 68% (inactive).

`COC(=O)/C(=C\c1ccc(OC)cc1)C(=O)N1c2ccccc2Sc2ccccc21` was tested. Which growth did it give?
Its growth is 53% (inactive).

Which growth does the source give for `CN1CCN(c2ccc(Nc3ncc(Cl)c(NC[C@@H]4CCCO4)n3)cc2)CC1` here?
Its growth is 30.7% (inactive).

With `O=C(NC1CCOCC1)c1ccc2c(c1)CN(c1ncc(Cc3cccc(-n4cccn4)c3)s1)CC2` as the compound, how does the growth read?
Its growth is 58.7% (inactive).

With `[2H]c1nc(Nc2ncc(F)c(-c3cc(F)c4nc(C)n(C(C)C)c4c3)n2)c([2H])c([2H])c1CN1CCN(C([2H])([2H])C([2H])([2H])[2H])CC1` as the compound, how does the growth read?
The growth was 44.2% (inactive).

How did the growth turn out when `COc1ccc(C2CC(c3cnccn3)=NN2)cc1OC` (stereo not drawn) was run?
The growth was 92% (inactive).

From PubChem BioAssay (NCI)
